Data from PubChem BioAssay AID1159580 (chemical genetic matrix, 2015).
Out of some 5,500 compounds screened, about 2,000 (36%) were called active. Roughly 18% stayed inconclusive and do not appear here. Cut-off read from the data, not from the text of the source: active = normalized growth mostly below about 0.91 (no sharp cut-off); inconclusive = no clear call, values can overlap the other calls; inactive = mostly above about 0.92. The list shows a part of the results.

Experiment: chemical genetic growth profiling, strain panel (AID 1159580);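 note: tested at 20 µM; growth read once vehicle control cultures reached saturation at 30 °C; 1 = growth at the plate median or of vehicle wells; lower values mean less growth of the strain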
Details: S. cerevisiae deletion strains, growth OD
[1] = locus YAR019C, strain CDC15, stronger effect = lower value
[2] = locus YBL105C, strain PKC1, stronger effect = lower value
[3] = locus YBR135W, strain CKS1, stronger effect = lower value
[4] = locus YBR136W, strain MEC1, stronger effect = lower value
[5] = locus YBR160W, strain CDC28, stronger effect = lower value
[6] = locus YDL017W, strain CDC7, stronger effect = lower value
[7] = locus YDL028C, strain MPS1, stronger effect = lower value
[8] = locus YDL101C, strain DUN1, stronger effect = lower value
[9] = locus YDL108W, strain KIN28, stronger effect = lower value
[10] = locus YDL132W, strain cdc53, stronger effect = lower value
[11] = locus YDL214C, strain PRR2, stronger effect = lower value
[12] = locus YDR052C, strain DBF4, stronger effect = lower value
[13] = locus YDR054C, strain cdc34, stronger effect = lower value
[14] = locus YDR226W, strain ADK1, stronger effect = lower value
[15] = locus YDR477W, strain SNF1, stronger effect = lower value
[16] = locus YER123W, strain YCK3, stronger effect = lower value
[17] = locus YER133W, strain GLC7, stronger effect = lower value
[18] = locus YFL009W, strain cdc4, stronger effect = lower value
[19] = locus YFL029C, strain CAK1, stronger effect = lower value
[20] = locus YFR003C, strain YPI1, stronger effect = lower value
[21] = locus YFR019W, strain FAB1, stronger effect = lower value
[22] = locus YFR028C, strain CDC14, stronger effect = lower value
[23] = locus YGR040W, strain KSS1, stronger effect = lower value
[24] = locus YGR052W, strain FMP48, stronger effect = lower value
[25] = locus YGR092W, strain DBF2, stronger effect = lower value
[26] = locus YHR030C, strain SLT2, stronger effect = lower value
[27] = locus YHR079C, strain IRE1, stronger effect = lower value
[28] = locus YHR082C, strain KSP1, stronger effect = lower value
[29] = locus YHR205W, strain SCH9, stronger effect = lower value
[30] = locus YIL147C, strain SLN1, stronger effect = lower value
[31] = locus YJL095W, strain BCK1, stronger effect = lower value
[32] = locus YJL128C, strain PBS2, stronger effect = lower value
[33] = locus YJL157C, strain FAR1, stronger effect = lower value
[34] = locus YJR016C, strain ILV3, stronger effect = lower value
[35] = locus YJR066W, strain TOR1 (second series), stronger effect = lower value
[36] = locus YJR066W, strain TOR1, stronger effect = lower value
[37] = locus YKL048C, strain ELM1, stronger effect = lower value
[38] = locus YKL067W, strain YNK1, stronger effect = lower value
[39] = locus YKL101W, strain HSL1, stronger effect = lower value
[40] = locus YKL193C, strain SDS22, stronger effect = lower value
[41] = locus YKL203C, strain TOR2, stronger effect = lower value
[42] = locus YLR113W, strain HOG1, stronger effect = lower value
[43] = locus YLR133W, strain CKI1, stronger effect = lower value
[44] = locus YLR403W, strain SFP1, stronger effect = lower value
[45] = locus YML070W, strain DAK1, stronger effect = lower value
[46] = locus YMR001C, strain CDC5, stronger effect = lower value
[47] = locus YMR205C, strain PFK2 (second series), stronger effect = lower value
[48] = locus YMR277W, strain FCP1, stronger effect = lower value
[49] = locus YNL006W, strain LST8, stronger effect = lower value
[50] = locus YNL020C, strain ARK1, stronger effect = lower value
[51] = locus YNL161W, strain CBK1, stronger effect = lower value
[52] = locus YNL183C, strain NPR1, stronger effect = lower value
[53] = locus YNL207W, strain RIO2, stronger effect = lower value
[54] = locus YNL222W, strain SSU72, stronger effect = lower value
[55] = locus YNL307C, strain MCK1 (second series), stronger effect = lower value
[56] = locus YOL078W, strain AVO1, stronger effect = lower value
[57] = locus YOL136C, strain PFK27, stronger effect = lower value
[58] = locus YOR061W, strain CKA2, stronger effect = lower value
[59] = locus YOR119C, strain RIO1, stronger effect = lower value
[60] = locus YOR231W, strain MKK1, stronger effect = lower value
[61] = locus YOR329C, strain SCD5, stronger effect = lower value
[62] = locus YPL031C, strain PHO85, stronger effect = lower value
[63] = locus YPL153C, strain RAD53, stronger effect = lower value
[64] = locus YPL204W, strain HRR25, stronger effect = lower value
[65] = locus YPL209C, strain IPL1, stronger effect = lower value
[66] = locus YPL256C, strain CLN2, stronger effect = lower value
[67] = locus YPR025C, strain CCL1, stronger effect = lower value
[68] = locus YPR106W, strain ISR1, stronger effect = lower value
[69] = locus YPR111W, strain DBF20, stronger effect = lower value
[70] = strain NNK1, stronger effect = lower value
[71] = strain TSCII, stronger effect = lower value

Measured: normalized growth

CC(C)c1c(C(=O)c2ccccc2)c(-c2ccccc2)c(-c2ccc(F)cc2)n1CC[C@@H](O)C[C@@H](O)CC(=O)O
inactive: locus YAL030W, strain snc1, stronger effect = lower value 0.94 | locus YBR009C, strain hhf1, stronger effect = lower value 0.924 | locus YBR171W, strain sec66, stronger effect = lower value 0.984 | locus YCL011C, strain gbp2, stronger effect = lower value 0.942 | locus YCL069W, strain vba3, stronger effect = lower value 0.934 | locus YDL005C, strain med2, stronger effect = lower value 0.987 | locus YDL040C, strain nat1, stronger effect = lower value 0.99 | locus YDR001C, strain nth1, stronger effect = lower value 0.957 | locus YDR159W, strain sac3, stronger effect = lower value 0.882 | locus YDR195W, strain ref2 1.04 | locus YDR297W, strain sur2, stronger effect = lower value 0.946 | locus YDR335W, strain msn5, stronger effect = lower value 0.919 | locus YDR392W, strain spt3, stronger effect = lower value 1.01 | locus YEL037C, strain rad23, stronger effect = lower value 0.935 | locus YEL061C, strain CIN8 (second series), stronger effect = lower value 0.955 | locus YER016W, strain bim1, stronger effect = lower value 0.949 | locus YER111C, strain swi4, stronger effect = lower value 0.981 | locus YER155C, strain BEM2 (second series), stronger effect = lower value 0.917 | locus YGL167C, strain pmr1, stronger effect = lower value 1 | locus YGL173C, strain kem1, stronger effect = lower value 0.907 | locus YGL227W, strain vid30, stronger effect = lower value 0.962 | locus YGL240W, strain doc1, stronger effect = lower value 0.981 | locus YJL095W, strain BCK1 (second series), stronger effect = lower value 0.957 | locus YJL115W, strain asf1, stronger effect = lower value 0.953 | locus YJL129C, strain trk1, stronger effect = lower value 0.916 | locus YJL164C, strain tpk1, stronger effect = lower value 0.922 | locus YJL166W, strain qcr8, stronger effect = lower value 0.926 | locus YKL160W, strain elf1, stronger effect = lower value 0.921 | locus YKR026C, strain gcn3, stronger effect = lower value 0.952 | locus YKR091W, strain srl3, stronger effect = lower value 0.98 | locus YLL026W, stronger effect = lower value 0.937 | locus YLL041C, strain sdh2, stronger effect = lower value 0.981 | locus YLR027C, strain aat2, stronger effect = lower value 0.933 | locus YLR258W, strain gsy2, stronger effect = lower value 0.932 | locus YLR262C, strain YPT6 (second series), stronger effect = lower value 0.973 | locus YLR320W, strain mms22, stronger effect = lower value 0.899 | locus YLR342W, strain FKS1, stronger effect = lower value 0.94 | locus YLR384C, strain iki3, stronger effect = lower value 0.959 | locus YML120C, strain ndi1, stronger effect = lower value 0.93 | locus YMR058W, strain fet3, stronger effect = lower value 0.909 | locus YMR129W, stronger effect = lower value 0.946 | locus YMR205C, strain PFK2, stronger effect = lower value 0.946 | locus YNL071W, strain lat1, stronger effect = lower value 0.939 | locus YNL209W, strain ssb2, stronger effect = lower value 0.939 | locus YNL248C, strain rpa49, stronger effect = lower value 1.02 | locus YNL322C, strain KRE1 (second series), stronger effect = lower value 0.977 | locus YNR049C, strain mso1, stronger effect = lower value 0.952 | locus YOR080W, strain dia2, stronger effect = lower value 0.939 | locus YOR106W, strain vam3, stronger effect = lower value 0.877 | locus YOR265W, strain rbl2, stronger effect = lower value 0.95 | locus YOR290C, strain snf2, stronger effect = lower value 0.895 | locus YPL078C, strain atp4, stronger effect = lower value 0.908 | locus YPL106C, strain sse1, stronger effect = lower value 1.11 | locus YPL240C, strain hsp82, stronger effect = lower value 0.971

COc1ccc(NNC(=O)c2sc3ccccc3c2Cl)cc1
active: [11] 0.692 | [16] 0.287 | [17] 0.663 | [21] 0.37 | [23] 0.681 | [24] 0.558 | [25] 0.117 | [26] 0.302 | [27] 0.502 | [31] 0.341 | [33] 0.544 | [35] 0.243 | [37] 0.658 | [38] 0.587 | [39] 0.657 | [41] 0.686 | [42] 0.293 | [43] 0.627 | [44] 0.563 | [45] 0.419 | [47] 0.659 | [50] 0.643 | [55] 0.262 | [57] 0.433 | [58] 0.299 | [59] 0.604 | [60] 0.507 | [62] 0.657 | [63] 0.525 | [64] 0.576 | [66] 0.441
inactive: [1] 0.921 | [2] 0.927 | [3] 0.915 | [4] 0.922 | [5] 0.927 | [6] 0.936 | [7] 0.929 | [8] 0.954 | [9] 0.93 | [10] 0.959 | [12] 0.935 | [13] 0.923 | [14] 0.938 | [15] 0.694 | [18] 0.941 | [19] 0.92 | [20] 0.93 | [22] 0.92 | [28] 0.656 | [29] 0.612 | [30] 0.924 | [32] 0.878 | [34] 0.903 | [36] 0.579 | [40] 0.923 | [46] 0.925 | [48] 0.926 | [49] 0.914 | [51] 0.918 | [52] 0.595 | [53] 0.948 | [54] 0.906 | [56] 0.913 | [61] 0.927 | [65] 0.918 | [67] 0.929 | [68] 0.907 | [69] 0.918 | [70] 0.908 | [71] 0.923

COc1cc2c(cc1OC)C(C)N(C(=O)c1sc3ccccc3c1Cl)CC2 (stereo unspecified)
inactive: [1] 0.981 | [2] 0.975 | [3] 0.97 | [4] 0.975 | [5] 0.968 | [6] 0.98 | [7] 0.982 | [8] 0.982 | [9] 0.974 | [10] 0.974 | [11] 0.928 | [12] 0.989 | [13] 0.972 | [14] 0.975 | [15] 0.934 | [16] 0.9 | [17] 0.936 | [18] 0.972 | [19] 0.968 | [20] 0.978 | [21] 0.943 | [22] 0.977 | [23] 0.899 | [24] 0.981 | [25] 0.921 | [26] 0.93 | [27] 0.933 | [28] 0.958 | [29] 0.976 | [30] 0.984 | [31] 0.947 | [32] 0.955 | [33] 0.912 | [34] 0.97 | [35] 0.891 | [36] 0.983 | [37] 0.928 | [38] 0.943 | [39] 0.897 | [40] 0.981 | [41] 0.959 | [42] 0.865 | [43] 0.916 | [44] 0.906 | [45] 0.912 | [46] 0.975 | [47] 0.948 | [48] 0.978 | [49] 0.99 | [50] 0.922 | [51] 0.97 | [52] 0.948 | [53] 0.978 | [54] 0.966 | [55] 0.911 | [56] 0.972 | [57] 0.906 | [58] 0.914 | [59] 0.982 | [60] 0.891 | [61] 0.978 | [62] 0.927 | [63] 0.905 | [64] 0.905 | [65] 0.968 | [66] 0.894 | [67] 0.976 | [68] 0.963 | [69] 0.949 | [70] 0.972 | [71] 0.969
